The supplement of paper PMC10849652
The full data set covers some 8,800 targets. This sample favours those with a hit. About 0.5% of all pairs of compound and target were hits.

compound: CS(=O)(=O)CCNCc1ccc(-c2ccc3ncnc(Nc4ccc(OCc5cccc(F)c5)c(Cl)c4)c3c2)o1 [lapatinib]; assay: log2 fold change, soluble protein after heating vs DMSO (PISA); higher = thermal stabilisation; K562 lysate, 10 uM; active = over 0.2 and 3.5 SD of the protein, either way, in both replicates (recomputed)
Method in brief: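 A 30 min treatment with 10 μM compound was applied to crude K562 extract at 1 mg/mL protein in PBS pH 7.4 with 1 mM MgCl2. Heating for 3 min spanned 48°C-58°C, after which aliquots were pooled, adjusted to 0.5% NP-40 at 4°C and spun at 21,000xg for 90 min. TMTpro 16plex LC-MS/MS of the supernatant, with channel sums equalised, gave values recorded as log-two fold change in thermal stability against solvent controls, from duplicates.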

UniProt P40939, sequence (P40939 whole entry, looked up): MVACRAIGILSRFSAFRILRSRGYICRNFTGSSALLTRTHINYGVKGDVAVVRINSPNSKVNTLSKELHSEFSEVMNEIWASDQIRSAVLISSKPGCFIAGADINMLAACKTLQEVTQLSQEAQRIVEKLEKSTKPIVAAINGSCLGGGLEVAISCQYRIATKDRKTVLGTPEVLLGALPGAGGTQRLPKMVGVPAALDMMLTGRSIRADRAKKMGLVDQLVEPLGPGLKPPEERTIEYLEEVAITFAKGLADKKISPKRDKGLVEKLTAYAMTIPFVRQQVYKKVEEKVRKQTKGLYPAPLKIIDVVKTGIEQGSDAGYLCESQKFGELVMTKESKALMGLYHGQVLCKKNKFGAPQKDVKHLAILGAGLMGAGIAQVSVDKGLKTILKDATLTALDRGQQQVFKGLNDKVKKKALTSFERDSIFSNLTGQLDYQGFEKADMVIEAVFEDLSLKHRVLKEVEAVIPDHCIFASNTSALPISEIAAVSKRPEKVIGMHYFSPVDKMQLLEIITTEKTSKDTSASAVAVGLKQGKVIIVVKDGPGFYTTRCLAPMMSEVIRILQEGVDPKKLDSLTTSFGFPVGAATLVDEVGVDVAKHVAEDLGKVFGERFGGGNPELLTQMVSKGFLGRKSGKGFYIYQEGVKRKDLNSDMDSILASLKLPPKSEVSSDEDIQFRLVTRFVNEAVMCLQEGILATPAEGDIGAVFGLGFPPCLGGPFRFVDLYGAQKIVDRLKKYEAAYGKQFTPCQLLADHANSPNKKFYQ
UniProt Q9NSC5, sequence (Q9NSC5 whole entry, looked up): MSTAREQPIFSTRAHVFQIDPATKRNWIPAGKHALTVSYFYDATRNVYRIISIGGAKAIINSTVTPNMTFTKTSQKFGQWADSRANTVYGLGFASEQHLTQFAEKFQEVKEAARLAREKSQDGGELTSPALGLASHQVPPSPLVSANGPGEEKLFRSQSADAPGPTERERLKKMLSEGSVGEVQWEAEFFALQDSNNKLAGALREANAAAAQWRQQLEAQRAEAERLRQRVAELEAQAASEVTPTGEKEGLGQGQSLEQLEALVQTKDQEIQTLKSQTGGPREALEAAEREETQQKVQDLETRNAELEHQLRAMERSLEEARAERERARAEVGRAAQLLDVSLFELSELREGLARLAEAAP
UniProt Q9BQQ3, sequence (Q9BQQ3 whole entry, looked up): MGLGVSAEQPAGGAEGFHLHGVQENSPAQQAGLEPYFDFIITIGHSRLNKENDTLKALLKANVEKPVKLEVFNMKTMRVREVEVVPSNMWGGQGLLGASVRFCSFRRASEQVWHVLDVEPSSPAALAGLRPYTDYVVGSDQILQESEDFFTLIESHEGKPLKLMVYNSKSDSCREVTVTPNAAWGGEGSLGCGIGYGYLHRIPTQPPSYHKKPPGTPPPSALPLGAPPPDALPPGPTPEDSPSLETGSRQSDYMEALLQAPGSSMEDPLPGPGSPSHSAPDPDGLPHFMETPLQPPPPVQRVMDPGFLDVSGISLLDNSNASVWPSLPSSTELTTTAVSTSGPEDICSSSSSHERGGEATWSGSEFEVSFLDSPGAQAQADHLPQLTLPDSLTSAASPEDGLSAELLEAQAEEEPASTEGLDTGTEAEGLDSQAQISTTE
UniProt Q9Y4H2, sequence (Q9Y4H2 whole entry, looked up): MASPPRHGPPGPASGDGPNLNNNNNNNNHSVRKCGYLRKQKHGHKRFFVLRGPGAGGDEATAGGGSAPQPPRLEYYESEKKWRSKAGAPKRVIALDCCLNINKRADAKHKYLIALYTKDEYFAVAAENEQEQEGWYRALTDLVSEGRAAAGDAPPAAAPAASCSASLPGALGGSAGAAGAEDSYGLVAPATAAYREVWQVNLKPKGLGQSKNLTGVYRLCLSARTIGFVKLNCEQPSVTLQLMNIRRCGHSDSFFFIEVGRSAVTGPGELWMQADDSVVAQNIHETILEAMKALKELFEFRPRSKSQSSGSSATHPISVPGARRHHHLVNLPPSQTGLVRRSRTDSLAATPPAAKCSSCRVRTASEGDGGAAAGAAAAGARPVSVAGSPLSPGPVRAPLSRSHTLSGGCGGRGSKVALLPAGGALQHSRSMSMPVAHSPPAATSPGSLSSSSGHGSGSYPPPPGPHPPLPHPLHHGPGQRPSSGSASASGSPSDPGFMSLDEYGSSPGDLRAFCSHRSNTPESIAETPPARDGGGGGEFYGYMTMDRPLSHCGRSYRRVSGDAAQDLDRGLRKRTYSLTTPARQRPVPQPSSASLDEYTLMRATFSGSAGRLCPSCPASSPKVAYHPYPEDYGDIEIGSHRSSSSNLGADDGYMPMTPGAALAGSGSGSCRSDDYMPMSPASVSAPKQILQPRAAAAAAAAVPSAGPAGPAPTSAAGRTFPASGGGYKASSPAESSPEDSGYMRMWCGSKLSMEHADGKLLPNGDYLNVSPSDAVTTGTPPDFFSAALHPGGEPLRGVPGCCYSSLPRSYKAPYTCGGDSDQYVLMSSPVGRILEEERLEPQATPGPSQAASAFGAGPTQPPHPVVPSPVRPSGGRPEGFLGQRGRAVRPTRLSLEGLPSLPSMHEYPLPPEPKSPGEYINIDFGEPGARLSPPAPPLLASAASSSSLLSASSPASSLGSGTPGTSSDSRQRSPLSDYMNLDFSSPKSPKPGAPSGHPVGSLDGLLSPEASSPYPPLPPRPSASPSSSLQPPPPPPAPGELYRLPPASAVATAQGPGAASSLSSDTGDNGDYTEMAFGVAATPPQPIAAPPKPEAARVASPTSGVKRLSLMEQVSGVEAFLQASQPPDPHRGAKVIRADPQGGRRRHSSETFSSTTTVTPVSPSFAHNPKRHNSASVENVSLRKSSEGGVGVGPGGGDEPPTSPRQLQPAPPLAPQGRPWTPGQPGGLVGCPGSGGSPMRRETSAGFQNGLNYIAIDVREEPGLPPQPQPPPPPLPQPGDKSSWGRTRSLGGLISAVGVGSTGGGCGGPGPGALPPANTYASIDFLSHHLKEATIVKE
UniProt Q9H079, sequence (Q9H079 whole entry, looked up): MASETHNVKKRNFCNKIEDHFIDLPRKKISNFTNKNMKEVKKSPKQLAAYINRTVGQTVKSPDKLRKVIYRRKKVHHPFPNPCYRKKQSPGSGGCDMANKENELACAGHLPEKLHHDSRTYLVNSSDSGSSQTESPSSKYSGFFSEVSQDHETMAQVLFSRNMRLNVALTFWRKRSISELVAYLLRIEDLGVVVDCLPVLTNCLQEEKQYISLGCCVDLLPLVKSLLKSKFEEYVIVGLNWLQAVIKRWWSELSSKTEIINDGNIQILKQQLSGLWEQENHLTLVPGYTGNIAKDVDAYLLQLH
UniProt Q99795, sequence (Q99795 whole entry, looked up): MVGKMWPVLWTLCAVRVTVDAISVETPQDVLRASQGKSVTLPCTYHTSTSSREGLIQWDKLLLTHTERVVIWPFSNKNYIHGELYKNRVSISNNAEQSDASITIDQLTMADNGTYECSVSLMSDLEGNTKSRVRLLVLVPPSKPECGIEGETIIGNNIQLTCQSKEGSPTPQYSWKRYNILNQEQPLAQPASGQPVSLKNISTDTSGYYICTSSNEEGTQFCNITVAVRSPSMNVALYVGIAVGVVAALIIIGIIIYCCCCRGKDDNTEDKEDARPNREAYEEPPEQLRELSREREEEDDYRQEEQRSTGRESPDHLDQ
UniProt Q9H9Y4, sequence (Q9H9Y4 whole entry, looked up): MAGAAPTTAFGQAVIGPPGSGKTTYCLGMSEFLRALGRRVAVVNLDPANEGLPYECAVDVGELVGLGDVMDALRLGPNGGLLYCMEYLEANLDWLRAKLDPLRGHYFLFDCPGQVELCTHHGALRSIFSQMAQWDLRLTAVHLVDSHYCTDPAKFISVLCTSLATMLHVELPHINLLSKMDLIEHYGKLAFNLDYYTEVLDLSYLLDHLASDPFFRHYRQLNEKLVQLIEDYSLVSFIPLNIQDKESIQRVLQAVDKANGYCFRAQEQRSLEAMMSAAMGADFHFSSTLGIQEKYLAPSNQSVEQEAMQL
UniProt Q96AB3, sequence (Q96AB3 whole entry, looked up): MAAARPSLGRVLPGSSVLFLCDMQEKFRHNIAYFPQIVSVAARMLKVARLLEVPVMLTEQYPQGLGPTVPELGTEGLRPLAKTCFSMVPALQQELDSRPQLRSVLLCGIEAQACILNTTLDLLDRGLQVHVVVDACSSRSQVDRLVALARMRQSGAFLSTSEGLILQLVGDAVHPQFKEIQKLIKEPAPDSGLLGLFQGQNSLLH
UniProt P17096, sequence (P17096 whole entry, looked up): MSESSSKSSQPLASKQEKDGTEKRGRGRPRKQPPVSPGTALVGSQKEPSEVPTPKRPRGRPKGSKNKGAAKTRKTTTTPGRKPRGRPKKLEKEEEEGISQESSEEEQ
UniProt P11142, sequence (P11142 whole entry, looked up): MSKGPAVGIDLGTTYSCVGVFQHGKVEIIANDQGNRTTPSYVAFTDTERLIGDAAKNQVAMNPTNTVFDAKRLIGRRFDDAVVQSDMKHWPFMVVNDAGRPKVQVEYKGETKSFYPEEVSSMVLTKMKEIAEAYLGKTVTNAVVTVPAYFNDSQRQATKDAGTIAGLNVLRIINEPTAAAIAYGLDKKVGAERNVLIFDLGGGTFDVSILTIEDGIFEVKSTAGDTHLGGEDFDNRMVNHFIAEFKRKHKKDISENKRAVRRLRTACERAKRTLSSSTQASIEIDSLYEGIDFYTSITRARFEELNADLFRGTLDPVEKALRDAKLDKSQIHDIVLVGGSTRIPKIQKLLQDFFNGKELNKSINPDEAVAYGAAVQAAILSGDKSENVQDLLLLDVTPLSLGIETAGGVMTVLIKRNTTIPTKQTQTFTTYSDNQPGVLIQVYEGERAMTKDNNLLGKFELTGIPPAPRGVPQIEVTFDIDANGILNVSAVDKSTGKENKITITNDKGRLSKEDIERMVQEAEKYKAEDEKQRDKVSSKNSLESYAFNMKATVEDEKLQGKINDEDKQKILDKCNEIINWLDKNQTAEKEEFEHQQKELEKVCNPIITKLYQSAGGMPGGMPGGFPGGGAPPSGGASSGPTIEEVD

log2 fold change, inactive:
HMGA1 isoform 2 (UniProt P17096) -0.005
IGFBP4 (UniProt P22692) -0.007
HSPA8 (UniProt P11142) 0.004
ISY1 isoform 1 (UniProt Q9ULR0) -0.033
ISOC2 (UniProt Q96AB3) -0.036
HYDIN (UniProt Q4G0P3) 0.037
IL18R1 (UniProt Q13478) -0.112
ITPR2 (UniProt Q14571) -0.571
GSTM2 (UniProt P28161) -0.024
HMGN5 (UniProt Q5JSK9) -0.04
GLYR1 (UniProt Q49A26) 0.053
HADHA (UniProt P40939) 0.1
GPN2 (UniProt Q9H9Y4) 0.041
HOMER3 (UniProt Q9NSC5) 0.091
HMGN4 (UniProt O00479) 0.038
HNRNPL, A0A3B3ITJ4 -0.011
IPP (UniProt Q9Y573) 0.04
H3-3A (UniProt P84243) 0.028
GNB4 (UniProt Q9HAV0) 0.031
JAK3 (UniProt P52333) -0.002
GPA33 (UniProt Q99795) -0.064
GORASP1 (UniProt Q9BQQ3) -0.031
IRS2 (UniProt Q9Y4H2) -0.128
KATNBL1 (UniProt Q9H079) -0.013
